{"source": "PubChem BioAssay (Tox21)", "note": "Results filed as inconclusive are left out. Entries that show only a call come without a potency. Values without a mark were called inactive. Activity calls are given as the source filed them. The call rests on the fitted dose curve; in most records, active means well fitted cell-killing curve with a large enough effect in the repeat runs; inconclusive means weak or mixed curves, or effect the other way; inactive means flat fitted curve, though single readings scatter. Potency means the concentration at half of the fitted maximal effect.", "data": [{"assay": "cAMP Responsive Elements (CRE) small molecule antagonists, cell-based qHTS assay: qHTS cell viability counter screen (AID 2060913); further: nearly all actives have a fitted effect of over 40% in size", "conditions": "CRE-bla HEK293T viability, CellTiter-Glo luminescence, 5 h; series mostly up to 92.4 µM", "procedure,_shortened": "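CRE-bla HEK293T cells (2,000/well, 18 h) given compound plus NKH477 0.25 uM final for 3 h at 37C; viability counter-screen by CellTiter-Glo luminescence in same wells after 30 min.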", "values": [{"smiles": "O=C(Nc1ccc(S(=O)(=O)N2CCOCC2)cc1)c1cc(Cl)ccc1NS(=O)(=O)c1ccc(Cl)s1", "Potency": "inactive"}, {"smiles": "COc1cc(Cl)ccc1Oc1ccc(Cl)cc1Cl", "Potency": "inactive"}, {"smiles": "O=C1CCc2ccc(OCCCCN3CCN(c4cccc(Cl)c4Cl)CC3)cc2N1", "Potency": "inactive"}, {"smiles": "CN1[C@@H]2CC[C@@H]1CC(OC(=O)C(CO)c1ccccc1)C2", "note": "(stereo not given in full)", "Potency": "inactive"}, {"smiles": "Cc1c(C)n(CCN(C)C)c2ccc(C(=O)OCCN(C)C)cc12", "Potency": "inactive"}, {"smiles": "CC1=CP(=O)(c2ccccc2)CC1", "note": "(stereo not given)", "Potency": "inactive"}, {"smiles": "CCCC(c1cc(C(C)(C)C)c(O)cc1C)c1cc(C(C)(C)C)c(O)cc1C", "Potency": "24.6 µM (active)"}, {"smiles": "CCC(=O)OC(C)c1ccccc1", "note": "(stereo not given)", "Potency": "inactive"}, {"smiles": "O=C1Cc2cc(Cl)ccc2N1", "Potency": "inactive"}, {"smiles": "O=C(O)c1cccnc1Nc1cccc(C(F)(F)F)c1", "Potency": "inactive"}, {"smiles": "CCN1CCN(C(=O)N[C@@H](C(=O)N[C@@H]2C(=O)N3[C@@H]2SC(C)(C)[C@H]3C(=O)O)c2ccccc2)C(=O)C1=O", "Potency": "inactive"}, {"smiles": "CCOC(=O)c1cccc(N)c1", "Potency": "inactive"}, {"smiles": "CCCCCCC(=O)OCC", "Potency": "inactive"}, {"smiles": "CCCCCCCCCCCCCCCCN(C)C", "viability change, negative = cytotoxic": "-5.89% [at 8.39 µM]"}, {"smiles": "CN(C)C(=O)C1(N2CCCCC2)CCN(CC[C@@]2(c3ccc(Cl)c(Cl)c3)CN(C(=O)c3ccccc3)CCO2)CC1", "Potency": "64.1 µM (active)"}, {"smiles": "O=C(OCC(COC(=O)c1cccnc1)(COC(=O)c1cccnc1)COC(=O)c1cccnc1)c1cccnc1", "Potency": "inactive"}, {"smiles": "CC1=NN(c2cc(S(=O)(=O)O)ccc2Cl)C(=O)C1N=Nc1ccccc1", "note": "(stereo not given)", "Potency": "inactive"}, {"smiles": "Cc1ccc2ccc3cccc4ccc1c2c34", "Potency": "inactive"}, {"smiles": "O=C(Nc1ccc([N+](=O)[O-])cc1Cl)c1cc(Cl)ccc1O", "Potency": "inactive"}, {"smiles": "Clc1nc2ccccc2s1", "Potency": "inactive"}, {"smiles": "CCCCN(CCO)CCO", "Potency": "inactive"}, {"smiles": "O=C1OC(OC(=O)c2cccnc2Nc2cccc(C(F)(F)F)c2)c2ccccc21", "note": "(stereo not given)", "Potency": "inactive"}, {"smiles": "CC(C)CC=O", "Potency": "inactive"}, {"smiles": "O=c1[nH]c2ccccc2c(=O)n1CCCl", "Potency": "inactive"}, {"smiles": "CN(C)c1ccc(SC#N)cc1", "Potency": "inactive"}, {"smiles": "c1ccc2[nH]cnc2c1", "Potency": "inactive"}, {"smiles": "CCN(CC)CCOc1ccc(C(O)(Cc2ccc(Cl)cc2)c2ccc(C)cc2)cc1", "note": "(stereo not given)", "Potency": "26.6 µM (active)"}, {"smiles": "C=CC(C)CCC=C(C)C", "note": "(stereo not given)", "Potency": "inactive"}, {"smiles": "O=S(=O)(O)c1cccc2c(S(=O)(=O)O)cccc12", "Potency": "inactive"}, {"smiles": "CCCCC(=O)O", "Potency": "inactive"}, {"smiles": "CN1C(=O)c2ccccc2C1=O", "Potency": "inactive"}, {"smiles": "CC1(C)[C@H]2CC[C@](C)(C2)[C@H]1O", "Potency": "inactive"}, {"smiles": "CCOC(=O)c1cccnc1", "Potency": "inactive"}, {"smiles": "CC(C)OC(=O)C(C)(C)Oc1ccc(C(=O)c2ccc(Cl)cc2)cc1", "Potency": "inactive"}, {"smiles": "N=C(N=C(N)N)N1CCOCC1", "Potency": "inactive"}, {"smiles": "C=CC(=O)OCCC#N", "Potency": "inactive"}, {"smiles": "C[Si](Cl)(c1ccccc1)c1ccccc1", "Potency": "inactive"}, {"smiles": "CC(C)CCCC(C)(C)O", "Potency": "inactive"}, {"smiles": "O=C1OC2(c3ccc(O)cc3Oc3cc(O)ccc32)c2ccccc21", "Potency": "inactive"}, {"smiles": "CN(C)[C@@H]1C(=O)C(C(=O)NCN2CCCC2)=C(O)[C@@]2(O)C(=O)C3=C(O)c4c(O)cccc4[C@@](C)(O)C3C[C@@H]12", "note": "(stereo not given in full)", "Potency": "inactive"}]}]}
